hiPSC survival – enhancers of single-cell hiPSC survival, primary screen, ATPlite luminescence | 100% = ROCK inhibitor wells, 0% = DMSO | survival enhancement, % at 20 µM | AID 602274, 2012 | 360,000 compounds, 0.044% hits; in the data active means survival enhancement above about 18%;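 further: cells exposed to compounds for 16 hours before the ATP read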
NRP1-CendR mod – modulators of CendR peptide binding to NRP-1, primary screen, biochemical, fluorescence polarization, uHTS; 360,000 compounds, 0.85% hits; inhibition, % at 25 µM; FAM-RPARPAR peptide binding to NRP-1; Neuropilin-1 (Homo sapiens), O14786;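 active means inhibition or corrected inhibition above about 18%, plus a signal ratio from 0.5 to 1.5, limit read from the data, passing the limit was not always enough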
ABCB6 inh 2 – ABCB6 transporter inhibitors, primary screen, K562-ABCB6 cells, flow cytometry, MLPCN library | 360,000 compounds, 0.19% hits | K562-ABCB6 porphyrin accumulation, 1 h; active compounds read low | fluorescence ratio to DMSO, % at 10 µM | ATP-binding cassette sub-family B member 6 (Homo sapiens), Q9NP58 | AID 602162, 2011;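 active means fluorescence ratio to DMSO below 75%, the collection mean minus 3 SD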;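 further: signal is porphyrin accumulated inside mitochondria; 100% equals median channel fluorescence of DMSO control wells; lower ratio means ABCB6 inhibition with less porphyrin fluorescence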
INS-1E GSIS act – GLuc luminescence reporter in INS-1E cells, primary screen for activators of glucose-dependent secretion of insulin; 370,000 compounds, 0.61% hits; INS-1E GLuc reporter insulin secretion, 2-3 h; activation, % at 16.6 µM;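 active means lowest replicate activation of at least 40%, so every replicate reaches that level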;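 further: 0% = median of neutral control wells and 100% = median of IBMX positive control wells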
ARNT TACC3 PPI – disruptors of ARNT/TACC3 protein interaction, primary screen, biochemical, AlphaScreen, single concentration | AlphaScreen His-ARNT PAS-B/GST-TACC3 binding, luminescence; TACC3 fragment carries E629A point mutation | inhibition, % at 9.99 µM | 390,000 compounds, 0.66% hits;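 active means mean inhibition of replicates at least 50% and at least half of replicates each reaching 50%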;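 further: 0% = complete ARNT plus TACC3 wells and 100% = ARNT alone without TACC3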
ABCB6 inh CP1 – ABCB6 transporter inhibitors, confirmation, K562-ABCB6 cells, flow cytometry, cherry pick 1; K562-ABCB6 porphyrin accumulation, 1 h; active compounds read low; AID 602430, 2012; shares compounds with ABCB6 inh 2; 700 tested, under 10 active; ratio response (% of DMSO), % at 10 µM;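 active means repeat-averaged ratio response below 75% of DMSO, the collection mean minus 3 SD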;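 further: median porphyrin fluorescence at 575 nm with 488 nm excitation from mitochondria; lower ratio means less porphyrin signal so ABCB6 inhibition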
AlphaScreen ctr – AlphaScreen signal interference compounds, dose response, artefact control for ARNT-TACC3 interaction inhibitor project, biochemical, luminescence, cherry-pick. shares compounds with ARNT TACC3 PPI. His-ARNT PASB-GST AlphaScreen artifact counter-screen. AC50, µM (highest dose often 68 µM), for inactives: at the highest dose activity change, negative = signal decrease. 1,200 compounds, 50% hits. AID 651705, 2012;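 active means every separate test run was called active for a drop in luminescence, with AC50 within twice the top valid dose, actives reach about 71 µM in these data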
* marks the source's active call; other numbers are inactive results; nt = not tested or not shown; + = active, no number. Hits are enriched below; roughly 1.8% of the tested compounds scored in any of these assays.

SMILES	hiPSC survival	NRP1-CendR mod	ABCB6 inh 2	INS-1E GSIS act	ARNT TACC3 PPI	AlphaScreen ctr	others
COc1ccc(OC(=O)N(C)C[C@H]2OCc3ccccc3-c3c(n(C)c4ccccc34)C(=O)N([C@@H](C)CO)C[C@@H]2C)cc1	nt	nt	nt	-14	nt	nt
C/C=C/c1ccc([C@@H]2[C@@H](CO)N3CCCCN(C(=O)Cc4ccncc4)C[C@H]23)cc1	nt	nt	nt	-2	2	nt
CCCCOCCCn1c(N)c(C(=O)OCCOC)c2nc3ccccc3nc21	5	0	97	-14	68*	-10%
CCCCn1c(N)c(C(=O)OCCOC)c2nc3ccccc3nc21	-1	-5	102	-13	nt	nt
COc1ccc(-c2cc(=NCCC(=O)O)c3cc(C)ccc3o2)cc1	0	8	105	-4	30*	-30%
COC(=O)[C@@H]1[C@@H](CO)[C@@H]2Cn3c(ccc(C4=CCCC4)c3=O)[C@H]1N2Cc1ccccn1	nt	nt	nt	7	7	nt
Cc1ccc(-n2c(C)nc3ccccc3c2=O)cc1C	0	-5	105	9	nt	nt
CC(=O)N1CCC2(CC1)CC(=O)c1cc(OCC(=O)N3CCN(C)CC3)ccc1O2	-1	-3	58*	-3	-1	nt	ABCB6 inh CP1=101
COc1ccc(Cc2c(O)[nH]c(=O)[nH]c2=O)c(OC)c1	-1	-2	94	-4	15*	-4%
Fc1ccccc1CNCCc1c[nH]c2ccccc12	0	-7	100	3	7	nt
O=C([O-])c1ccc(-[n+]2c(-c3ccccc3)cc(-c3ccccc3)cc2-c2ccccc2)cc1	4	7	87	-48	9	nt
O=C(CCN1CCOCC1)NCC(=O)Nc1ccc(Br)cc1C(=O)c1ccccc1	2	17	70*	nt	0	nt	ABCB6 inh CP1=100
CCOC(=O)c1cc2c(cn1)[C@@H](CCO)NC2	1	6	101	10	55*	-6%
COCCCn1c(N)c(C(=O)NCCC(C)C)c2nc3ccccc3nc21	1	-3	92	nt	+	-2%
COc1cc2c(c(OC)c1OC)-c1ccc(O)c(=O)cc1[C@@H](N)CC2	0	0	102	nt	58*	-35%
COc1ccc(CC2C(=O)NC(=O)NC2=O)c(OC)c1	2	5	94	nt	-4	nt
CCC(=O)C(CCN1CCOCC1)(c1ccccc1)c1ccccc1	1	0	105	-1	-2	nt
CCCCn1c(O)c(C(C)=NC(C)c2ccccc2)c(=O)[nH]c1=O (stereo unspecified)	-3	-9	72*	nt	-2	nt	ABCB6 inh CP1=99
CC(C)NC(=O)N1C[C@@H]2N[C@H](C1)C2c1ccccc1 (stereo partly specified)	nt	nt	nt	-10	nt	nt
O=C1CNC[C@@H]2[C@@H](c3ccc(Br)cc3)[C@H](CO)N12	nt	nt	nt	12	nt	nt
C[N+](C)(C)CC1CCCC(C[N+](C)(C)C)C1=O (stereo unspecified)	3	6	43*	nt	-8	nt	ABCB6 inh CP1=68*
COC(=O)C[C@@H]1CC[C@H]2NC[C@@H](O)COC[C@@H]2O1	nt	nt	nt	-10	15	nt
Fc1ccc(CNCCc2c[nH]c3ccccc23)cc1	0	-7	69*	-5	0	nt	ABCB6 inh CP1=100
CC(=O)N1CCC2(CC1)CC(=O)c1cc(OCC(=O)N3CCC4(CC3)OCCO4)ccc1O2	0	3	96	1	14	nt
CCCCn1c(NC(=O)c2ccco2)c(C(=O)OCC)c2nc3ccccc3nc21	1	-22	110	nt	30*	-14%

Screens as filed in PubChem.
